Screening data (PubChem)
HPGD block: HPGD (human) dehydrogenase inhibition. P15428. actives 4.3% (n = 150,000). Potency, µM, inactives show top-dose activity change, negative = inhibition, most hits filed as inhibitors. purified HPGD, NADH fluorescence kinetic, PGE2 substrate; active = well fitted inhibition curve with a large enough effect, not every such curve was filed as active; inconclusive = small, poorly fitted or top-dose-only effect, or another doubt; inactive = no such curve, though single readings can be large or run the other way; also: potency is read from the fitted curve at half-maximal effect
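20 nM HPGD preincubated 15 min at room temperature with compound in 50 mM Tris-HCl pH 8, 0.01% Tween 20. Started with 1 mM NAD+ and 30 uM prostaglandin E2; NADH fluorescence (360/450 nm) read 5 times over 30-s intervals, last minus first.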
IMPase cell inh: membrane-permeable compound that blocks inositol monophosphatase. P97697. CHO-M1 cells, IP1 accumulation, HTRF TR-FRET ratio. inhibition (IP1 accumulation), % at 46.1 µM. 120,000 tested, under 10 active; active = well fitted curve in the direction sought with a large enough effect in the signal ratio, not every such curve was filed as active; inconclusive = small, poorly fitted or top-dose-only effect, or a change in a side signal; inactive = no such curve, though single readings can be large or run the other way; the % refers to the signal ratio;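 also: cells stimulated with carbachol in lithium chloride buffer; plate controls were DMSO basal wells for no effect and reference inhibitor wells for full effect; higher means more IMPase inhibition seen as more IP1 and lower FRET ratio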
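Seeded CHO-M1 cells were dosed with compound at up to 46 uM, stimulated with carbachol for 30 min, then lysed in IP-One detection reagents. Higher IP1 lowers the TR-FRET signal.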
12-hLO inh: inhibitors of human 12-lipoxygenase (ALOX12). actives 0.12% (n = 150,000). Potency, µM (doses to about 57.1 µM), inactives show at the highest dose activity change, negative = inhibition, actives largely listed as inhibitors. AID 1452. purified 12-hLO, xylenol orange hydroperoxide absorbance; also: potency is read from the fitted curve at half-maximal effect; nearly all actives have a fitted effect of over 55% in size
Target sequence (P18054 whole entry, looked up): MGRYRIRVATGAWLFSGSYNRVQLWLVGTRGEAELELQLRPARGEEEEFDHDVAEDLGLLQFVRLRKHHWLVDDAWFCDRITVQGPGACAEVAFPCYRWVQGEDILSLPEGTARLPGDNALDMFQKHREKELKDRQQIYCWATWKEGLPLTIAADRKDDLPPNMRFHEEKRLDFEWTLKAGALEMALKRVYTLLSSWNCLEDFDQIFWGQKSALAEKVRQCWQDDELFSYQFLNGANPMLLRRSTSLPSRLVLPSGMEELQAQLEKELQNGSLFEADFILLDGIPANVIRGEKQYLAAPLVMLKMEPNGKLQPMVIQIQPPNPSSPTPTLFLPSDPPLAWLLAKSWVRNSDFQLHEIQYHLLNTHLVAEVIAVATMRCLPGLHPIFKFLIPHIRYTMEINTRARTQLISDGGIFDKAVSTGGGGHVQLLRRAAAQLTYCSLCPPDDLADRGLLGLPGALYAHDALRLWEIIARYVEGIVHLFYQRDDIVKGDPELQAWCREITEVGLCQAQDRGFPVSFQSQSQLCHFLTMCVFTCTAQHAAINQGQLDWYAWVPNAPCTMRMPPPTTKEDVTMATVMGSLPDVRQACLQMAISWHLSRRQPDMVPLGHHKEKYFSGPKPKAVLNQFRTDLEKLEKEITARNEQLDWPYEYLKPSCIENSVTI
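Xylenol orange chromogenic assay: hydroperoxide from 12hLO oxidises Fe(II), giving red-shifted Fe(III)-XO absorbance. Conditions: 150 nM enzyme, 40 uM arachidonic acid, 25 mM Hepes pH 7.0, 0.01% Triton X-100, 30 min, room temperature.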
PNC assembly inh: inhibitors of perinucleolar compartment assembly | PC3M PTB-GFP, PNC prevalence imaging, 16 h; hits give low values | activity change (PNC), negative = inhibition, % at 10 µM | actives 3.1% (n = 140,000);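 active = readout at or below -70, meaning at least 70% loss of cells showing the perinucleolar compartment, a nuclear body marking cancer cells; inconclusive = readout between -30 and a set limit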;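 also: plate controls were DMSO wells for no effect and camptothecin positive control wells for full effect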
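Read-out is percentage of cells bearing a perinucleolar compartment, from automated 20x imaging of fixed, Hoechst-stained PC3M PTB-GFP cells. Cells were seeded 4 h, then exposed 16 h to compound (23 nl of library stock) in duplicate plates.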
IMPase Li inh: membrane-permeable IMPase blocker, potentiated with lithium | CHO-M1 cells, IP1 TR-FRET (IP-One), carbachol + lithium | actives 0.35% (n = 210,000) | AID 1457 | Potency, µM (highest dose often 59.4 µM), without a hit: top-dose activity, negative = IMPase inhibition, actives largely listed as inhibitors;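 also: IP1 builds up when IMPase is blocked and the TR-FRET signal falls; potency is read from the fitted curve at half-maximal effect; plate controls were basal vehicle for no effect and high inhibitor control for full effect; nearly all actives have a fitted effect of over 50% in size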
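Steps: plate 2000 CHO-M1 cells per well and culture 16–30 h; add compound and lithium; incubate 30 min, 37C; add d2-IP1 tracer and Eu cryptate anti-IP1 antibody in lysis buffer; read after 10 min at room temperature.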
ALDH1A1 inh: blocks purified human ALDH1A1 activity | P00352 | Purified ALDH1A1, NADH fluorescence, propionaldehyde substrate | Potency, µM (series often up to 75.3 µM), for inactives: at the top dose activity, negative = inhibition, usual class: inhibitors | actives 7.3% (n = 220,000); active = well fitted inhibition curve with a large enough effect, not every such curve was filed as active; inconclusive = small, poorly fitted or top-dose-only effect, or another doubt; inactive = no such curve, though single readings can be large or run the other way;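 also: potency is read from the fitted curve at half-maximal effect; plate controls were no enzyme wells and a reference inhibitor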
An asterisk follows results filed as active; u = inconclusive; x = no result given; ! = a repeat was not active; [ ] = another dose, or the depositor's remark. Rows were chosen to be rich in hits. Some 11% of all compounds tested hit in one or more screens of this group. Unless noted, calls follow the shape of the dose curve; as a rule, active = well fitted curve in the direction sought with a large enough effect; inconclusive = small, poorly fitted or top-dose-only effect, or another doubt; inactive = no such curve, though single readings can be large; an effect the other way counts as inactive or inconclusive. Unless noted, % is scaled to controls: 0 for no effect and ±100 for the full control effect.

SMILES	HPGD block	IMPase cell inh	12-hLO inh	PNC assembly inh	IMPase Li inh	ALDH1A1 inh
O=C(Nc1ccc2c(c1)OCCO2)N1CCN(c2ccc(F)cc2)CC1	-7%	0	1%	-112*	5%	2%
CC1CC(C)(C)Nc2ccc(OC(=O)c3ccco3)cc21 (configuration not stated)	-26%	9	-12%	41	13%[38.3 µM]	u
O=[N+]([O-])c1ccc(/C=N/NS(=O)(=O)c2ccc(Cl)cc2)o1	28µM*	x	-4%	82	-7%	7.9µM*
Cc1cccc(-c2n[nH]c(=S)n2/N=C/c2ccc(C)s2)c1	4µM*	x	-1%	u	0%	-1%
Cc1cccc(CN2C(=O)N/C(=C/c3cc(C)n(-c4ccccn4)c3C)C2=O)c1	-20%	5	-21%	-29	33%[38.3 µM]	u
COC(=O)CCCOc1ccc(Cl)cc1Cl	-30%	x	3%	x	-5%	13%
COc1ccc(Nc2nc3ccc(Cl)cc3n3nnnc23)cc1OC	x	10	x	x	x	x
c1ccc2sc(Sc3ncnc4sccc34)nc2c1	u	x	1%	u	-2%	-5%
CCOC(=O)N/N=C/c1ccccc1-c1cc(OC)ccc1OC	-7%	x	x	x	1%	11%
CC(=O)c1cc(C#N)c(N2CCOCC2)nc1C	x	x	x	x	2%	0%
COC(=O)[C@@]1(Cc2ccc(OC)cc2)[C@H]2c3cc(C(=O)N(C)C)n(C)c3C[C@H]2CN1C(=O)c1ccccc1	-10%	x	-1%	x	-2%	-6%
COc1ccccc1OCCC(=O)OCC(=O)Nc1cc(S(=O)(=O)N(C)C)ccc1Cl	x	x	x	x	1%	3.2µM*
CO[C@@H]1COC(=O)[C@H]2CCCN2C(=O)[C@@H](C)COC(=O)CCC[C@H]1C	x	x	x	x	x	10%[13.5 µM]
CCN(CC)c1ccc(C(=S)NC2CCCCC2)cc1	x	x	x	x	11%	7.9µM*
COc1ccc(N2C(=O)CC(N3CCCC4CCCCC43)C2=O)cc1 (configuration not stated)	-13%	-3	6%	-24	26%[38.3 µM]	8.9µM*
Cc1cc(F)ccc1NCC(=O)Nc1ccccc1Br	x	-1	2%	3	x	28µM*
NC[C@@H]1O[C@@H](O[C@H]2[C@H](O)[C@H](O[C@@H]3O[C@H](CO)[C@@H](O)[C@H](N)[C@@H]3O)[C@@H](N)C[C@H]2N)[C@H](N)C[C@@H]1O	1%	-4[20.6 µM]	0%[25.6 µM]	x	8%	5%[20.9 µM]
CCc1cccc(C)c1NC(=S)N(CCCN1CCOCC1)Cc1cccnc1	x	x	x	x	-2%	u
FC(F)(F)c1cccc(-c2noc(-c3cc(-c4ccccc4)c(C(F)(F)F)s3)n2)c1	-5%	x	-3%	x	-13%	4%
O=C(NC(=S)Nc1nc(-c2cccc([N+](=O)[O-])c2)cs1)c1ccccc1Cl	x	x	x	x	12%	17%
c1ccc(N2CCN(c3nc4cc5c(cc4s3)OCO5)CC2)cc1	u	1	3%	18	-1%	20µM*
Cc1cc(C)c(C#N)c(SCC(=O)OC2CCCCC2)n1	16µM*	13	-11%	-83*	45%[38.3 µM]	28µM*
CCN(CC)c1ccc(N=Cc2cc(Br)ccc2O)cc1	x	x	x	x	-1%	7.9µM*
CCOC(CNC(=O)c1ccc2c(c1)ncn2-c1ccc(F)c(F)c1)OCC	x	x	x	x	-9%	9%
O=C(NCc1ccccc1)c1ccc(-c2ccccc2C(F)(F)F)o1	32µM*!	x	-4%[0.00818 µM]	-84*	3%	25µM*!
SMILES	HPGD block	IMPase cell inh	12-hLO inh	PNC assembly inh	IMPase Li inh	ALDH1A1 inh
C=CCSc1nc2c(c(=O)[nH]c(=O)n2C)n1C(C)C	18µM*	4	-5%	-8	6%[38.3 µM]	3.2µM*
COc1cc2c(cc1OC)CN(C(=O)c1cc3ccccc3oc1=O)CC2	-1%	-1	-1%	-13	11%[38.3 µM]	14%
COc1ccc(C(=O)O/N=C(\N)c2ccccc2)c(OC)c1	14µM*	x	1%	3	-1%	u
O=C(/C=C/c1ccc(-c2ccccc2)o1)c1ccccc1	3.5µM*	0	-1%	-8	-10%	12%
O=C(Nc1cccc(F)c1)N1CCCC2(CCNCC2)C1	-10%	x	4%	x	-1%	16%
CN1CCN(C(=O)c2ccc(CSc3ccc(Cl)cc3)cc2)CC1	8.9µM*	4	3%	u	5%	9%
CCCOc1ccc(C(C)=O)cc1CN1CCOCC1	-1%	x	5%	-5	0%	-6%
CCCc1nc2c(sc3nc4c(cc32)COC(C)(C)C4)c(=O)o1	x	x	x	x	1%	u
COc1cc(-c2cccs2)cc(=O)c2c(C)oc(C)c12	-12%	1	u	-96*	6%[38.3 µM]	u
O=C(CNS(=O)(=O)c1ccc2ccccc2c1)OCC(=O)c1ccc(Br)s1	-14%	u	-4%	45	1.8µM*	u
CC(=O)N=Cc1c(C)c(C#N)c(=O)n(C)c1O	x	x	x	x	-3%	-3%
N=c1ccn2c(n1)O[C@@H]1[C@@H](O)[C@H](CO)O[C@H]12	x	0	-4%	x	x	x
CN1CCN(c2nc3ccccc3nc2C(C#N)C(=O)OC2CCCCC2)CC1 (configuration not stated)	-10%	13	-3%	-23	25%[38.3 µM]	16µM*
CCCCN1C(=O)C(O)(CC(=O)c2c(C)coc2C)c2ccccc21 (configuration not stated)	x	x	x	x	-5%	10µM*
O=C(Nc1nccs1)C1CC(=O)N(Cc2ccco2)C1 (configuration not stated)	x	x	x	x	-6%	u
N#CC(C#N)=NNc1ccc(S(=O)(=O)N2CCCCC2)cc1	32µM*	x	-1%	u	14%	u
O=C(NC1CCCCC1)c1nc2c(nnn2Cc2ccccc2Cl)c(=O)[nH]1	4.5µM*	2	3%	u	13%	u
O=[N+]([O-])c1cnc(N2CCCCC2)c([N+](=O)[O-])c1	-24%	x	5%	u	5%	18µM*
COC(=O)c1cc(C)sc1NC(=O)C1C2C=CC(CC2)C1C(=O)O (configuration not stated)	-9%	x	-1%	u	10µM*	-3%
